We go through 68 molecules from ChEMBL document CHEMBL4513216, “Probing the Open Global Health Chemical Diversity Library for Multistage-Active Starting Points for Next-Generation Antimalarials” (ACS Infect Dis, 2020).

SMILES strings stand for the structures. The whole screen tested about 69,000 compounds, of which about 8,600 (12%) showed an effect of 50% or more. The sample as a whole holds a higher share of strong results than the screen did.

The test has as its system Plasmodium berghei. Description: Screen against P. berghei liver stage (PbLuc), transformed with Luciferase, at 10uM. The test is classed as functional, HepG2. Conditions: tested at 10 uM.
For `CCCc1ccc2oc(C(=O)N3CCN(CCOC)CC3)c(C)c2c1`, the INHIBITION worked out at -13.1%.
To `Cc1ccc(CN(C(=O)c2cccc(NC(N)=O)c2)C2CC2)o1` belongs 17.9%; to `Cc1cc(NC(=O)NCC2(O)CCCC2)ccn1`, 32.3%; to `c1cnn(CCNCc2nnc(C3CC3)o2)c1`, 53.5%.
Take `Cn1cc(NC(=O)c2cccc(Cl)c2)c(=O)n(C)c1=O`: the INHIBITION turned out to be 56.1%.
To `CN(C)CCNC(=O)C1Cc2nc(-c3ccsc3)sc2N1CC1CC1` (stereo not drawn) belongs -16.2%.
To `CCc1nc(CN(C)CC(N)=O)cs1` belongs 31.8%.
For `O=S(=O)(c1cc(F)cc(F)c1)N1CCC(Oc2ccc(Cl)cn2)CC1` the value was 35.8%.
On to `COC1CCN(C(=O)Cc2csc(-c3ccc(F)cc3)n2)CC1`, for which the INHIBITION is listed as -7.35%.
For `Cc1nc2c(c(NCc3nc4ccccc4s3)n1)CCNCC2` the value was 75.8%; for `O=C(C1CCC1)N1C[C@H]2CC[C@@H](C1)N(S(=O)(=O)c1cccnc1)C2`, -70.7%; for `COc1ncc(-c2ccc(NC(C)=O)cc2)c(OC)n1`, 14%.
As for `O=C(NCc1ccco1)[C@@H]1CCO[C@@H]2CCN(c3ccncn3)C[C@H]21`, the INHIBITION is listed as 10%.
For `CCOC(=O)Cn1cccc(S(=O)(=O)N2CCCC2)c1=O` the value was -2.92%; for `O=C(Nc1ccccc1)N1CCn2c(nnc2C2CCNCC2)C1`, 11.8%; for `COc1cccc(Cl)c1C(C(=O)O)N(C)Cc1nnc(C)o1` (stereo not drawn), 52.2%.
For `CS(=O)(=O)N1CCCC(Cc2ccnc3ccncc23)CC1` (stereo not drawn) the value was 19.6%; for `Cc1cnn(CC2CCCN2C(=O)Cc2ccc(C)nc2)c1` (stereo not drawn), 17.4%.
As for `O=C1[C@H]2CN(CC3CCOCC3)C[C@H]2CN1Cc1cccc(F)c1`, the INHIBITION is on record as -53.6%.
For `N[C@@H]1c2ccccc2C2(CCN(c3cnc4ccccc4n3)CC2)[C@H]1O` the value was 44.9%; for `Cc1cc(C(=O)NCc2ccc(F)cc2)nc(C2CCCN2C)n1` (stereo not drawn), -3.31%; for `N#Cc1ccccc1CN1C[C@H]2CC[C@@H](C1)N(Cc1cscn1)C2=O`, 6.8%.
On to `Cc1ccc(CN2CCCC3(CCC(=O)N3)CC2)s1` (stereo not drawn), for which the INHIBITION was determined as -19.6%.
For `Cc1nc(CN2CCCN(C(=O)c3ccccn3)CC2)oc1C` the value was 60.5%; for `c1cc(CC2CCCNC2)nc(NCCc2cnccn2)c1` (stereo not drawn), 32.3%; for `O=C(NCCc1ccccn1)C1(n2cnnn2)CCCCC1`, 46.4%.
For `CCOC(=O)NCCC(=O)NC(C)(C)c1ccc2c(c1)OCCO2` the value was -15.7%.
Regarding `Cc1noc([C@@]23CCO[C@@H]2CCN(Cc2scnc2C)C3)n1`, the INHIBITION was found to be 18.6%.
To `CCc1nc(C2CCCN2Cc2nc(C(C)(C)C)no2)no1` (stereo not drawn) belongs 71.2%; to `Cc1ccc(CNC(=O)NC(C)CN2CCOCC2)s1` (stereo not drawn), 14%; to `Cn1cc(C[C@H]2[C@H](O)CCN2C(=O)c2ccsc2)cn1`, 60.2%.
Take `CN(C)C[C@H]1OC[C@@H]2CN(C(=O)NCc3cccnc3)CC[C@@H]21`: the INHIBITION is given as 5.63%.
Consider `c1cnnc(N2CCCC(NCc3cccc4c3OCO4)C2)c1` (stereo not drawn), for which the INHIBITION is given as 53.7%.
For `Cc1cc(C)n(CCCNC(=O)C2CCCO2)n1` (stereo not drawn) the value was 6.09%; for `Cn1ccnc(Nc2ccc3c(c2)CCN3C(=O)c2ccoc2)c1=O`, -21.6%.
Consider `Cc1cc(C)c(CNC(=O)NCCNc2cnccn2)c(=O)[nH]1`, for which the INHIBITION was 73%.
To `O=C(CCn1cncn1)NCCOc1cccc(Cl)c1` belongs 10.7%; to `Cc1nc(C)n(CC2CCCN(CCC(=O)NC3CCCCC3)C2)n1` (stereo not drawn), -4.16%.
With `Cc1noc(C)c1-c1cncc(C2CCCN2Cc2c[nH]cn2)n1` (stereo not drawn), the INHIBITION is 32.8%.
For `COCc1ccc(OC)c(CNC2CCCNC2=O)c1` (stereo not drawn) the value was -9.51%.
In the case of `Cc1n[nH]c(C)c1CCNC(=O)C1CCCN(Cc2ccco2)C1` (stereo not drawn), the INHIBITION is -4.96%.
For `Cc1noc(C)c1CN1CCC(c2ccnn2CCO)CC1` the value was -43.5%; for `O=C(c1ccco1)N1CCO[C@@H]2CN(c3ccccn3)CC[C@@H]2C1`, -26.5%; for `CC(=O)c1c(O)n(C)c2ccc(F)cc12`, 5.75%.
With `CC(C)CC(O)C1CCN(Cc2ccc(N(C)C)nc2)CC1` (stereo not drawn), the INHIBITION came out at 10.6%.
To `Cc1nn(C)c(N(C)C)c1CNCc1ccc(OCC(N)=O)cc1` belongs 3.45%.
To `O=C(C1CC1)N1CCC(C(=O)N2CCC(c3ccc(F)cc3)C2)CC1` (stereo not drawn) belongs 61.9%; to `c1csc(CCC2CCCCN2Cc2noc(C3CC3)n2)c1` (stereo not drawn), 34.9%; to `CN(C)S(=O)(=O)N1CCC2(COCc3cnc(-c4cccnc4)nc32)C1` (stereo not drawn), 59.3%.
To `CC(NC(=O)N1CCSC(C)(C)C1)c1noc(-c2ccccc2)n1` (stereo not drawn) belongs 38.3%; to `CCS(=O)(=O)N1CCC2(CC1)c1ncc(-c3cccnc3)n1CCN2C`, 24.9%; to `Cn1cnnc1C1CCN(C(=O)CCCOCc2ccccc2)CC1`, 43.2%.
`CNC(=O)c1cnc(C)nc1CCNC(=O)CCc1ccccc1`: the INHIBITION was determined as -0.232%.
For `COCCN1CCC(C(=O)N(C)Cc2cccc(Cl)c2)C1` (stereo not drawn) the value was 13.9%; for `Cc1nn(CCNS(=O)(=O)c2ccccc2)c(C)c1Cl`, 48.3%; for `CCOc1ccccc1C(CC(=O)Nc1ccccn1)NC(C)=O` (stereo not drawn), -10.45%.
With `Cc1ccoc1C(=O)NC1CCN(Cc2cccc3ccccc23)CC1`, the INHIBITION worked out at 56.4%.
To `Cn1c(=O)c2sccc2n(CC(=O)Nc2cccc(Cl)c2)c1=O` belongs -25.5%; to `CCn1nc(C)c2nc(C(C)C)nc(NCCCn3ccnc3)c21`, -13.085%.
To `O=C(NC1CC1)[C@H]1CC[C@@H]2[C@@H](CCN2Cc2ccsc2)O1` belongs 20.9%.
As to `Cc1cc(CN2CCN(C(=O)NCc3cccs3)CC2)on1`, the INHIBITION stood at 14.1%.
To `CC1CCC(NC(=O)CNC2(c3ccc(F)cc3)CCOCC2)CC1` (stereo not drawn) belongs 12.8%; to `COc1ccc2c(c1)OCC(Cc1ccc(N)nc1C)C2` (stereo not drawn), 76.3%; to `O=C(Nc1cnc2n1CCCC2)C1CCCN1C1CCNCC1` (stereo not drawn), 15.7%.
In the case of `CCc1nnsc1C(=O)N1CCOC(c2nc(C)n[nH]2)C1` (stereo not drawn), the INHIBITION is reported as 51.3%.
To `Cc1oc2c(c1C(=O)N1CC[C@H](O)[C@]3(CCCO3)C1)CCCC2` belongs 3.75%; to `Cc1cc(C)cc(OCn2ccc(C(=O)O)n2)c1`, 39.1%.
To `CS(=O)(=O)NC1CCCN(C(=O)Nc2cccnc2N2CCCC2)C1` (stereo not drawn) belongs 21.1%.
